Results: PubChem BioAssay AID493085 (Broad Institute, 2011)
Hit rate of the full screen: of about 2,400 compounds, about 360 (15%) were called active. Not shown: some 5% with an inconclusive outcome.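 How the source made its calls: active means falling-signal curve with half-maximal concentration at or below ten times the top tested dose; inconclusive means flat fit at 30 to 70% inhibition, or poor fit; inactive means signal rise, flat within 30%, or potency beyond limit.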 Not all results are given here. Measured potencies and affinities stand elsewhere.

Assay: dox-induced RFP signal loss in R4-3T3 cells – cell-based, NIH3T3 R4, HSE-GFP and Tet-On RFP, cherry-pick, set 3, dose response (AID 493085);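 further: cells heat shocked 2 h at 42 °C with doxycycline to induce reporters; 0% = neutral control wells and -100% = didemnin B control at 400 nM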
Conditions: NIH3T3 R4 HSE-GFP/Tet-RFP reporter, fluorescence, 48 h; series mostly up to 19.5 µM; activity change, negative = inhibition: at the top concentration

Activity change, negative = inhibition, inactive:
OC1(c2ccc(Br)cc2)CCN(Cc2cccc(Br)c2)CC1 -3.81%
Cn1ccnc1SCC(=O)N(C1CCCCC1)C1CCCCC1 -3.07%
COc1cc(C(=O)N(C)C2CCCN(Cc3ccccc3F)C2)cc(OC)c1OC (centres undefined) 3.93%
CS(=O)(=O)N(CC(=O)O)c1ccc(C23CC4CC(CC(C4)C2)C3)cc1 7.89%
O=C(CCC1CCCNC1)c1ccccc1 (centres undefined) 4.57%
CC(=O)c1cnn(-c2c(Cl)cc(Cl)cc2Cl)c1C 2.88%
CC(C)Oc1ccc(C(=O)O)cc1 -1.52%
NC(=O)c1ccsc1NC(=O)C1CCCCC1 3.52%
COC(=O)c1cccc(N2C(=O)C3CC=CCC3C2=O)c1 (centres undefined) -7.46%
O=C(N/N=C/c1ccc(F)cc1)c1ccc(OCc2ccccc2)cc1 -6.34%
COc1ccc(C(=O)Nc2ccccc2C(=O)N/N=C/c2ccc(O)c(OC)c2)cc1 -5.62%
O=C(N/N=C/c1cc([N+](=O)[O-])ccc1O)c1ccncc1 -7.98%
CCOc1cc(N2CCOCC2)c(OCC)cc1NC(=O)c1cc(-c2ccco2)nc2ccccc12 -12.4%
COC(=O)[C@H](C)NC(=O)NCCC1=CCCCC1 -2.47%
Cc1ccc(C(=O)/C=C/Nc2ccccn2)cc1 -0.009%
COC(=O)c1nn(-c2cccc(C(F)(F)F)c2)c(=O)cc1Sc1ccccn1 -0.462%
CCCCOc1ccc(C2C(=O)N(C3CCCCC3)CC(=O)N2CC2CCCO2)cc1 (centres undefined) 3.16%
CC(C)(C)N=C1NN=C(c2ccc(Cl)cc2)CS1 -0.077%
CCOC(=O)c1c(C)[nH]c(C2=NNC(=Nc3cccc(Cl)c3)SC2)c1C 6.15%
CC(C)(C)c1ccccc1NC(=O)NC1CCN(Cc2c(F)cccc2Cl)CC1 6.36%
COc1ccccc1NC1=C(Cl)C(=O)N(C2CCCCC2)C1=O -7.56%
CCOC(=O)Cc1csc(NC(=O)c2sc3nc4ccc(CC)cc4cc3c2N)n1 0.721%
O=C1c2ccccc2C(O)N1c1ccccc1 (centres undefined) -5%
Cc1ccnc(N2CCCC(C(=O)NCc3cccs3)C2)n1 (centres undefined) -3.11%
O=C(O)CCn1cc(/C=C2\NC(=S)N(c3ccccc3)C2=O)c(-c2ccc(Br)cc2)n1 -0.659%
Cc1noc(C)c1COc1ccc(C(=O)OCC(=O)Nc2c(C)n(C)n(-c3ccccc3)c2=O)cc1 -3.94%
COc1cccc(CNc2ccc(S(N)(=O)=O)cc2)c1OC -1.4%
COc1cc(/C=C/c2nc(N)nc(-c3ccccc3O)n2)cc(OC)c1OC 18.8%
CN=c1scc(-c2ccccc2F)n1/N=C/c1ccc[nH]1 -4.98%
Cc1cc(C)c(NC(=O)CSc2nnc(-c3ccncc3)n2Cc2ccco2)c(Cl)c1 -3.6%
CCOc1ccc(NCc2nnc(SCc3ccccc3Cl)n2-c2ccccc2)cc1 -11.4%
CCc1ccccc1-n1c(SCC(=O)Nc2ccc3c(c2)OCCO3)nc2[nH]ncc2c1=O -7.25%
CCOC(=O)Cn1c(CN2CCN(c3cccc(Cl)c3)CC2)nc2c1c(=O)[nH]c(=O)n2C -12.4%
CCCCn1c(=O)n(CC(=O)Nc2c(CC)cccc2CC)c(=O)c2c1nc(CO)n2CCC 6.15%
Cc1[nH]n(-c2ccccc2)c(=S)c1C=Nc1cccc([N+](=O)[O-])c1 -1.4%
CCOc1ccc(/C(O)=C2/C(=O)C(=O)N(CCCn3ccnc3)C2c2cccs2)cc1Cl (centres undefined) 1.41%
Cc1ccc(S(=O)(=O)N2CCN(C(=O)c3cccc(F)c3)CC2)cc1 -8.47%
O=C(O)c1cc(-c2cccc3ccccc23)nc2ccccc12 -4.24%
CC(C)Sc1nc2sccc2c(=O)n1-c1ccccc1 11.3%
Cc1nc(NC(C)c2ccccc2)sc1C(=O)Nc1ccccc1 (centres undefined) 9.94%
COc1cccc(C(=O)Nc2ccc(NC(=O)C3CC=CCC3C(=O)O)cc2)c1 (centres undefined) 0.016%
CC(C)CN(CC(C)C)C(=S)NC1CCCCC1 -6.14%
O=[N+]([O-])c1ccc(N2CCN(Cc3ccc4c(c3)OCO4)CC2)nc1 -8.55%
COc1cc(C(=O)Nc2ccccc2NC(=O)c2cc(OC)c(OC)c(OC)c2)cc(OC)c1OC 2.37%
COc1ccccc1NC(=O)c1ccc([N+](=O)[O-])o1 57.8%
O=C(NCc1ccc2c(c1)OCO2)c1cc2c(s1)CS(=O)(=O)C2 -6.5%
Cc1c(C(=O)NCc2ccc3c(c2)OCO3)sc2nc(-c3ccccc3)cn12 -10%
Cc1cccc(NC(=O)CN2C(=O)N/C(=C/c3cc(C)n(C(C)C)c3C)C2=O)c1 -10.4%
CCn1c(COc2ccc(C)cc2)nnc1SCC(=O)Nc1ccc2c(c1)OCCO2 -7.64%
CCN(C(=O)Cn1c([N+](=O)[O-])cnc1C)c1ccccc1 -16.7%
COc1ccccc1Nc1nc(NCCCN(C)C)nc(N)c1[N+](=O)[O-] -1.84%
CC(C)(C)c1cnnn1-c1ccc(C(=O)CCl)cc1 3.34%
CC1(C)CC(=O)C2=C(C1)N(c1ccc(F)cc1)C(=O)CC2c1ccccc1 (centres undefined) -4.86%
O=C(COC(=O)c1cnccn1)Nc1ccc(Cl)cn1 -5.03%
Cc1cc(C(=O)COC(=O)C2CC2)c(C)n1-c1ccc(F)cc1 4.63%
Cc1cc(C(=O)CSc2nnc3ccccn23)c(C)n1-c1ccccc1 0.992%
COc1ccc(C(=O)CSc2nc(C)cc(=O)[nH]2)cc1C -1.45%
CC1C=Cc2ccccc2N1C(=O)c1ccccc1 (centres undefined) -3%
O=C(OCCN1CCN(c2ncc(C(F)(F)F)cc2Cl)CC1)c1ccc(Cl)cc1 -3.94%
CCN1CCN(c2cc(C)c3cc(NC(=S)N4CCCC(C)C4)ccc3n2)CC1 (centres undefined) 6.67%
COc1cccc(CC2(CO)CCN(S(=O)(=O)c3ccc(OC)cc3OC)CC2)c1 1.79%
CC(C)CC(C(=O)Nc1cccc(O)c1)N1C(=O)c2ccccc2C1=O (centres undefined) -0.424%
COCCN(C(=O)COC(=O)/C=C/c1ccc(C(F)(F)F)cc1)c1c(N)n(Cc2ccccc2)c(=O)[nH]c1=O 4.7%
Cc1ccccc1OCC(=O)OCC(=O)c1ccc(-c2ccccc2)cc1 -2.21%
Cc1ccccc1OCC(=O)Nc1ccc([N+](=O)[O-])cc1 -3.6%
CN(Cc1ccccc1)C(=O)CCn1c(=O)oc2ccccc21 -5.05%
Cc1ccc(S(=O)(=O)NC(C)(C)CSc2nncn2N)cc1 -12.4%
CC1(C)C=C2C(=NN(c3ccccc3)C(N)=C2C#N)CO1 0.55%
Fc1ccc(-n2cc(CNCCc3ccccn3)c(-c3ccccc3Cl)n2)cc1 6.35%
O=C(CCl)Nc1ccccc1C(=O)c1ccccc1 -3.67%
O=C(CN1CCN(C(=O)c2ccccc2)CC1)Nc1ncc(Br)cc1Br -7.04%
O=C(OCc1cc(=O)n2cc(Br)ccc2n1)C1COc2ccccc2O1 (centres undefined) -10.6%
COc1ccc(CN(CCCN2CCOCC2)C(=O)Nc2cccc(Cl)c2)cc1OC 35.5%
CCOC(=O)c1sc(NC(=O)Nc2ccccc2F)nc1C -5.42%
CCOC(=O)Cc1cnc(NC(=O)c2ccccc2)s1 -10.8%
CN1CCN(c2ccc(NC(=O)c3ccc4ccccc4c3)cc2)CC1 5.25%
COc1ccc(C(C)NC(=S)NC2CCCCC2)cc1OC (centres undefined) 17%
COc1ccc(C(C(=O)NC2CCCCC2)N(C(=O)CCl)c2cccc(Cl)c2)cc1 (centres undefined) 54%
Cc1ccc(Cn2c(=N)n(CC(=O)c3ccccc3)c3ccccc32)cc1 -8.55%
CCCCSC1=C(C#N)C(c2ccccc2C)CC(=O)N1 (centres undefined) -0.422%
O=C(CCc1ccccc1)Nc1cccc([N+](=O)[O-])c1 -1.97%
Cc1nc(-c2ccc(Cl)cc2)sc1C1(C)CC(c2ccc(Cl)cc2)=NO1 (centres undefined) 5.7%
CN(C)c1nc(OCCNC(=O)COc2ccc(Cl)cc2Cl)nc(N(C)C)n1 -11.4%
Cc1cccc(C(=O)NC2CCN(C(=O)Nc3ccc(F)cc3)CC2)c1 -0.23%
C[n+]1c(/C=C/c2ccc3c(c2)OCO3)ccc2ccccc21 -0.328%
CCc1cc(C(=O)NCC(C)(C)N2CCOCC2)sc1C -5%
CCOC(=O)c1ccc(NC(=O)NS(=O)(=O)c2ccc(C)cc2)cc1 3.23%
CCOc1ccc(NC(=O)c2cccnc2C(=O)O)cc1 3.13%
N=C1C(c2nc3ccccc3[nH]2)=C(O)CN1c1ccc(CC(=O)O)cc1 13%
O=C(O)c1ccc(N2C(=O)CC(N3CCN(c4cccc(C(F)(F)F)c4)CC3)C2=O)cc1 (centres undefined) 1.6%
O=C(NNc1nc2ccccc2s1)Nc1ccccc1 -0.841%
COc1ccccc1Nc1ccc2nonc2c1[N+](=O)[O-] -4.82%
Cn1ccnc1Sc1cc(NCCCO)c([N+](=O)[O-])c2nonc12 -89.6%
COc1ccc(NC(=S)Nc2ccc(Oc3ccccc3)cc2)cc1 11.4%
Cc1cc(=O)oc2c(C)c(OC(C)C(=O)NCCCN3CCOCC3)ccc12 (centres undefined) 0.097%
Cc1c(O)ccc2c(CC(=O)N[C@@H](Cc3ccc(O)cc3)C(=O)O)cc(=O)oc12 -0.067%
Cc1cc(NC(=O)COc2coc(CN3CCN(c4ccccc4F)CC3)cc2=O)no1 -3.4%
CCOC(=O)c1cc(C#N)c(NCc2ccccc2)nc1C -8.53%
Cc1ccc(S(=O)(=O)CCC(=O)Nc2ccc(Br)cc2)cc1 -18.7%
O=C(O)c1cc(S(=O)(=O)Nc2ccc3c(c2)OCCO3)c(Cl)cc1Cl -9.48%
COc1ccc(OC)c(NC(=S)NCc2cccnc2)c1 -11%
CCc1ccc(-c2nc(CS(=O)CC(=O)NCc3cccnc3)c(C)o2)cc1 (centres undefined) -5.61%
COc1ccc(OC)c(NC(=O)CSc2nc3ccccc3cc2Cc2ccccc2)c1 2.64%
COc1ccc(N(CC(=O)NCc2ccc(F)cc2)C(=O)Cn2nnc(-c3ccc(C)o3)n2)cc1OC 3.23%
O=C(Cn1cnc2c(nnn2Cc2ccc(Cl)cc2)c1=O)N1CCCc2ccccc21 -4.06%
CCN(c1ccccc1)S(=O)(=O)c1ccc(Cl)c(C(=O)N(CC2CCCO2)C2CCS(=O)(=O)C2)c1 (centres undefined) -4.73%
O=C(O)c1csc(-c2ccccc2)n1 2.65%
Cc1cc(/C=C2\SC(=S)N(Cc3ccco3)C2=O)c(C)n1-c1ccccc1 -3.22%
Cc1cc(C(=O)CN2CCC(C)CC2)c(C)n1-c1ccccc1F 3.3%
